In PubChem BioAssay (NCATS):
Results filed as inconclusive are left out. Activity calls are given as the source filed them. Calls come from the whole dose curve; as a rule, active = well fitted curve in the direction sought with a large enough effect; inconclusive = small, poorly fitted or top-dose-only effect, or another doubt; inactive = no such curve, though single readings can be large; an effect the other way counts as inactive or inconclusive.

What was measured:
[1] = qHTS assay for measurement of the activity of small molecule inhibitors on Zika virus induced Caspase-3 activity in human iPSC derived neural progenitor cells (hNPCs) (AID 1224857); note: nearly all actives have a fitted effect of over 65% in size
Outline: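 Pretreat hNPCs with compound 1 h; infect ZIKV 2 FFU/cell; 6 h 37 C, 5% CO2; Caspase-Glo 3/7, 30 min RT; luminescence; normalize to no-virus and virus-only wells.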

[2] = qHTS assay for measurement of the activity of small molecule inhibitors on Zika virus induced Caspase-3 activity in human astrocytoma cells (AID 1224859)
Outline: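 Human SNB-19 astrocytoma cells in RPMI 1640 with 10% FBS receive compound one hour ahead of Zika virus at 2 FFU/cell. After 6 h infection, caspase-3/7 activity is detected by Caspase-Glo luminescence.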

[3] = qHTS Screen of the MIPE 4.0 Collection Against Ewings Sarcoma (RDES) (AID 1259252); note: nearly all actives have a fitted effect of over 35% in size; note: potency is the fitted concentration of half-maximal effect
Outline: (§1)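 After a 4 h attachment period in RPMI/5% FBS, cells were pin-dosed with test compounds; DMSO served as negative and 9.2 uM bortezomib (final) as positive control. Luminescent CellTiter-Glo signal at 48 h defined viability.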

[4] = qHTS Screen of the MIPE 4.0 Collection Against Ewings Sarcoma (TC71) (AID 1259253); note: nearly all actives have a fitted effect of over 40% in size; note: potency is the fitted concentration of half-maximal effect
Outline: as §1

[5] = qHTS Screen of the MIPE 4.0 Collection Against Ewings Sarcoma (EW8) (AID 1259255); note: nearly all actives have a fitted effect of over 35% in size; note: potency is the fitted concentration of half-maximal effect
Outline: as §1

[6] = qHTS Screen of the MIPE 4.0 Collection Against Ewings Sarcoma (TC32) (AID 1259256); note: nearly all actives have a fitted effect of over 45% in size; note: potency is the fitted concentration of half-maximal effect
Outline: as §1

[7] = qHTS assay to identify small molecule inhibitors of chordoma cells - UCH-1 (AID 1259355); note: nearly all actives have a fitted effect of over 55% in size
Outline: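 800 cells/well, overnight attach; compounds pinned at 15 concs, then auranofin/camptothecin/doxorubicin/rubitecan/topotecan combo added; 48hr 37 C, 5% CO2; CellTiter-Glo, 30min RT, luminescence.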

[8] = qHTS assay to identify small molecule inhibitors of chordoma cells - UCH-2 (AID 1259356); note: series mostly up to about 46 µM

Measured: Potency

CCc1cc2c(cc1N1CCC(N3CCOCC3)CC1)C(C)(C)c1[nH]c3cc(C#N)ccc3c1C2=O
inactive: [1] | [2] | [3] | [4] | [5]

COc1cc2c(Nc3ccc(NC(=O)c4ccccc4)cc3)ncnc2cc1OCCCN1CCOCC1
inactive: [1] | [2]
active: [3] 23.5 µM | [4] 16.6 µM | [5] 1.05 µM | [6] 3.32 µM

Cc1nc(Nc2n[nH]c3c2CN(C(=O)N[C@H](CN(C)C)c2ccccc2)C3(C)C)c2sccc2n1
active: [3] 3.32 µM | [4] 1.32 µM | [5] 2.64 µM
inactive: [1] | [2]

Cn1cncc1[C@@](N)(c1ccc(Cl)cc1)c1ccc2c(c1)c(-c1cccc(Cl)c1)cc(=O)n2C
inactive: [1] | [2]
active: [3] 7.43 µM | [4] 4.69 µM | [5] 5.26 µM

Nc1ncnc2c1c(-c1cccc(OCc3ccccc3)c1)cn2C1CC(CN2CCCC2)C1 (stereo not given)
active: [3] 23.5 µM | [4] 5.26 µM | [5] 16.6 µM | [6] 5.26 µM
inactive: [1] | [2]

Cc1ccc(CN2CCNCC2)cc1NC(=O)CNc1ccc(F)c(F)c1
active: [3] 6.62 µM | [4] 5.26 µM | [5] 26.4 µM | [6] 13.2 µM
inactive: [1] | [2]

CCN(CC)CCNC(=O)c1ccc2nc(-c3ccccc3)c(-c3ccc(CN4CCC(n5c(=O)[nH]c6ccccc65)CC4)cc3)nc2c1
inactive: [1] | [2]
active: [3] 23.5 µM | [4] 23.5 µM | [5] 16.6 µM | [6] 18.7 µM

O=C(NC1CCNCC1)c1[nH]ncc1NC(=O)c1c(Cl)cccc1Cl
active: [3] 0.187 µM | [4] 0.264 µM | [5] 0.418 µM
inactive: [1] | [2]

CN(C1CCc2c(c3ccccc3n2CC(=O)O)C1)S(=O)(=O)c1ccc(F)cc1 (stereo not given)
not listed: [7] | [8]
inactive: all other assays above

CC(C)c1cnn2c(NCc3ccccc3)cc(N[C@@H](CO)[C@H](O)CO)nc12
active: [3] 0.469 µM | [4] 0.264 µM | [5] 0.372 µM
inactive: [1] | [2]

CN(C)c1nc(Cc2ccc(NC(=O)c3ccc4ccccc4c3)cc2)nc(Cl)c1CC(=O)O
not listed: [7] | [8]
inactive: all other assays above

CCCCOc1c(C(=O)c2c(F)cc(C)cc2F)cnc2n[nH]cc12
inactive: [1] | [2]
active: [3] 2.96 µM | [4] 2.96 µM | [5] 18.7 µM | [6] 16.6 µM

COc1cc(C(=O)N2CCC(N3CCN(C)CC3)CC2)ccc1Nc1ncc2c(n1)N(C)c1ccccc1C(=O)N2C
active: [3] 13.2 µM | [4] 4.69 µM | [5] 9.35 µM | [6] 4.18 µM
inactive: [1] | [2]

Nc1cccc(-c2cc3c(Oc4cccc(O)c4)ncnc3[nH]2)c1
inactive: [1] | [2]
active: [3] 2.35 µM | [4] 4.18 µM | [5] 3.32 µM | [6] 2.96 µM

Cc1cc(Nc2cc(N3CCN(C)CC3)nc(C=Cc3ccccc3)n2)n[nH]1
inactive: [1] | [2]
active: [3] 5.4 µM | [4] 2.41 µM | [5] 1.71 µM

CC(O)C1C(=O)N2C(C(=O)O)=C(SC3CNC(C(=O)N(C)C)C3)C(C)C12 (stereo not given)
inactive: [1] | [2] | [3] | [4] | [5]

CCNC(=O)Nc1ccc2ncc(Nc3ccc(C)cc3)nc2n1
active: [3] 0.332 µM | [4] 2.96 µM | [5] 2.96 µM | [6] 1.32 µM
inactive: [1] | [2]

COc1cc(-c2nn(C3CCC(N4CCN(C(C)=O)CC4)CC3)c3ncnc(N)c23)ccc1NC(=O)c1cc2ccccc2n1C (stereo not given)
inactive: [1] | [2]
active: [3] 1.87 µM | [4] 2.96 µM | [5] 6.62 µM | [6] 3.72 µM

Clc1cccc(-n2nnnc2NCc2ccccc2Oc2ccccn2)c1Cl
not listed: [7] | [8]
inactive: all other assays above

CCc1c2c(nc3ccc(O)cc13)-c1cc3c(c(=O)n1C2)COC(=O)[C@]3(O)CC
inactive: [1] | [2]
active: [3] 0.0021 µM | [4] 0.0023 µM | [5] 0.0021 µM

CCCn1c(=O)c2[nH]c(-c3cnn(Cc4cccc(C(F)(F)F)c4)c3)nc2n(CC)c1=O
not listed: [7] | [8]
inactive: all other assays above

Cc1c(CN2CCN(S(C)(=O)=O)CC2)sc2c(N3CCOCC3)nc(-c3cnc(N)nc3)nc12
inactive: [1] | [2]
active: [3] 0.059 µM | [4] 0.0662 µM | [5] 0.0662 µM | [6] 0.0372 µM

CC(C)c1cc(-c2n[nH]c(=O)n2-c2ccc3c(ccn3C)c2)c(O)cc1O
inactive: [1] | [2]
active: [3] 0.105 µM | [4] 0.0662 µM | [5] 0.0662 µM | [6] 0.0526 µM

Cc1cc(N2CCOCC2)cc2[nH]c(-c3c(NC[C@@H](O)c4cccc(Cl)c4)cc[nH]c3=O)nc12
active: [3] 0.118 µM | [4] 0.59 µM | [5] 20.9 µM | [6] 1.87 µM
inactive: [1] | [2]

NC(=O)c1cccc2cn(-c3ccc([C@@H]4CCCNC4)cc3)nc12
inactive: [1] | [2]
active: [3] 1.87 µM | [4] 3.72 µM | [5] 7.43 µM | [6] 2.35 µM

O=C(NCCCNc1nc(Nc2cccc(NC(=O)N3CCCC3)c2)ncc1I)c1cccs1
inactive: [1] | [2]
active: [3] 13.2 µM | [4] 16.6 µM | [5] 1.87 µM | [6] 2.35 µM

Cc1nc(N)ncc1-c1nc(N2CCOCC2)c2sc(C(C)(C)O)cc2n1
active: [3] 1.66 µM | [4] 5.9 µM | [5] 6.62 µM | [6] 2.35 µM
inactive: [1] | [2]

O=C(O)c1ccc2c(c1)nc(Nc1cccc(Cl)c1)c1ccncc12
active: [3] 4.18 µM | [4] 4.69 µM | [5] 7.43 µM | [6] 5.9 µM
inactive: [1] | [2]

COc1ccc2c(OCc3nnc4ccc(-c5ccccc5)nn34)ccnc2c1
inactive: [1] | [2] | [3] | [4] | [5]

CC(C)CC(=O)Nc1n[nH]c2c1CN(C(=O)C1CCN(C)CC1)C2(C)C
inactive: [1] | [2]
active: [3] 0.296 µM | [4] 0.743 µM | [5] 1.32 µM | [6] 0.833 µM

CNC(=O)c1ccc(-c2cnc3ncc(Cc4ccc5ncccc5c4)n3n2)cc1F
not listed: [7] | [8]
inactive: all other assays above

O=C1CCC[C@@H]2[C@H]3CCC[N+]4([O-])CCC[C@@H](CN12)[C@@H]34 (stereo not given in full)
not listed: [7] | [8]
inactive: all other assays above

CCn1nnc2c(N3CCOCC3)nc(-c3ccc(NC(=O)Nc4ccc(C(=O)N5CCN(C)CC5)cc4)cc3)nc21
active: [3] 0.0148 µM | [4] 0.0418 µM | [5] 0.0066 µM | [6] 0.0074 µM
inactive: [1] | [2]

Cc1ccc(C(=O)Nc2cccc(C(F)(F)F)c2)cc1-c1ccc2nc(NCCN3CCOCC3)ncc2c1
active: [3] 14.8 µM | [4] 14.8 µM | [5] 14.8 µM | [6] 11.8 µM
inactive: [1] | [2]

COc1cc(Nc2ncc(F)c(Nc3ccc4c(n3)N(COP(=O)(O)O)C(=O)C(C)(C)O4)n2)cc(OC)c1OC
active: [3] 11.8 µM | [4] 16.6 µM | [5] 7.43 µM | [6] 3.32 µM
inactive: [1] | [2]

CN1CCN(c2cc(C(=O)Nc3ccc4c(c3)-c3c(c(C(N)=O)nn3-c3ccc(F)cc3)CC4)c(Cl)cn2)CC1
inactive: [1] | [2]
active: [3] 2.64 µM | [4] 4.18 µM | [5] 20.9 µM | [6] 13.2 µM

O=C(O)CO.[NH2-].[NH2-].[Pt+2]
inactive: all assays above

COc1cc2c(NC3CCN(C(C)C)CC3)nc(C3CCCCC3)nc2cc1OCCCN1CCCC1
active: [3] 7.43 µM | [4] 7.43 µM | [5] 5.9 µM | [6] 5.26 µM
inactive: [1] | [2]

COc1c(N2C[C@@H]3CCCN[C@H]3C2)c(F)cc2c(=O)c(C(=O)O)cn(C3CC3)c12
inactive: all assays above

CC(C)c1cc(C(=O)N2Cc3ccc(CN4CCN(C)CC4)cc3C2)c(O)cc1O
active: [3] 0.469 µM | [4] 0.235 µM | [5] 0.372 µM | [6] 0.209 µM
inactive: [1] | [2]

Cc1coc2c1C(=O)C(=O)c1c-2ccc2c1CCCC2(C)C
active: [6] 0.0037 µM
not listed: [7] | [8]
inactive: all other assays above

Nc1ccn([C@@H]2CS[C@H](CO)O2)c(=O)n1
inactive: all assays above

Clc1ccc2ncc(-c3cccc(NC4CNC4)n3)n2c1
active: [3] 18.7 µM | [4] 20.9 µM | [5] 3.32 µM | [6] 18.7 µM
inactive: [1] | [2]

NC1(Cc2ccc(Cl)cc2)CCN(c2ncnc3[nH]ccc23)CC1
inactive: [1] | [2]
active: [3] 16.6 µM | [4] 18.7 µM | [5] 16.6 µM | [6] 16.6 µM

COc1cc(C(=O)NS(=O)(=O)c2ccccc2C)ccc1Cc1cn(C)c2ccc(NC(=O)OC3CCCC3)cc12
active: [3] 23.5 µM | [4] 23.5 µM | [5] 16.6 µM | [6] 18.7 µM
inactive: [1] | [2] | [7] | [8]

Cc1cc(CN2CCN(c3c(Br)cnc4nc(-c5ccc(N6CCN(C)CC6)cc5)[nH]c34)CC2)no1
inactive: [1] | [2]
active: [3] 14.8 µM | [4] 18.7 µM | [5] 0.935 µM | [6] 1.18 µM
